# Measurements reported in PubChem BioAssay AID1159580 (chemical genetic matrix, 2015).
# Values joined by “and” are separate entries in the source; they are usually repeats but may differ in a detail not shown here. Equal values may be shown once. The whole screen tested about 5,500 compounds, of which about 2,000 (36%) were called active. Inconclusive results (about 18%) are left out. Some of the results follow. Unmarked numbers belong to inactive results. Rule as the data show it: active = normalized growth mostly below about 0.91 (no sharp cut-off); inconclusive = no clear call, values can overlap the other calls; inactive = mostly above about 0.92.
# Experiment: chemical genetic growth profiling, strain panel (AID 1159580);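 also: tested at 20 µM; growth read once vehicle control cultures reached saturation at 30 °C; 1 = growth at the plate median or of vehicle wells; lower values mean less growth of the strain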
# Conditions: S. cerevisiae deletion strains, growth OD
smiles,measurement,setting,value
CCCCCC/C=C\CCCCCCCc1cccc(O)c1C(=O)O,normalized growth,"locus YAL013W, strain DEP1, active compounds read low",1.08
same,normalized growth,"locus YAL021C, strain ccr4, active compounds read low",0.972
same,normalized growth,"locus YAL026C, strain drs2, active compounds read low",0.979
same,normalized growth,"locus YAL030W, strain snc1, active compounds read low",0.974
same,normalized growth,"locus YBL061C, strain skt5, active compounds read low",0.98
same,normalized growth,"locus YBR009C, strain hhf1, active compounds read low",0.997
same,normalized growth,"locus YBR021W, strain FUR4, active compounds read low",0.929
same,normalized growth,"locus YBR023C, strain chs3, active compounds read low",0.967
same,normalized growth,"locus YBR171W, strain sec66, active compounds read low",1.05
same,normalized growth,"locus YBR229C, strain ROT2, active compounds read low",0.988
same,normalized growth,"locus YBR231C, strain swc5, active compounds read low",0.942
same,normalized growth,"locus YBR279W, strain paf1, active compounds read low",0.984
same,normalized growth,"locus YCL011C, strain gbp2, active compounds read low",0.95
same,normalized growth,"locus YCL016C, strain dcc1, active compounds read low",0.989
same,normalized growth,"locus YCL029C, strain bik1, active compounds read low",0.985
same,normalized growth,"locus YCL061C, strain MRC1, active compounds read low",0.989
same,normalized growth,"locus YCL069W, strain vba3, active compounds read low",0.938
same,normalized growth,"locus YCR088W, strain abp1, active compounds read low",0.972
same,normalized growth,"locus YDL005C, strain med2, active compounds read low",0.958
same,normalized growth,"locus YDL035C, strain GPR1, active compounds read low",1.05
same,normalized growth,"locus YDL040C, strain nat1, active compounds read low",0.967
same,normalized growth,"locus YDL074C, strain BRE1, active compounds read low",0.992
same,normalized growth,"locus YDL101C, strain DUN1, active compounds read low",1.01
same,normalized growth,"locus YDL185W, strain tfp1, active compounds read low",1.01
same,normalized growth,"locus YDL192W, strain arf1, active compounds read low",1
same,normalized growth,"locus YDR001C, strain nth1, active compounds read low",0.983
same,normalized growth,"locus YDR069C, strain doa4, active compounds read low",0.971
same,normalized growth,"locus YDR101C, strain arx1, active compounds read low",0.987
same,normalized growth,"locus YDR137W, strain rgp1, active compounds read low",0.939
same,normalized growth,"locus YDR150W, strain NUM1, active compounds read low",1.04
same,normalized growth,"locus YDR159W, strain sac3, active compounds read low",0.974
same,normalized growth,"locus YDR162C, strain NBP2, active compounds read low",1.06
same,normalized growth,"locus YDR195W, strain ref2",0.975
same,normalized growth,"locus YDR297W, strain sur2, active compounds read low",0.979
same,normalized growth,"locus YDR318W, strain mcm21, active compounds read low",0.995
same,normalized growth,"locus YDR334W, strain swr1, active compounds read low",0.956
same,normalized growth,"locus YDR335W, strain msn5, active compounds read low",0.975
same,normalized growth,"locus YDR388W, active compounds read low",1.01
same,normalized growth,"locus YDR392W, strain spt3, active compounds read low",0.813
same,normalized growth,"locus YDR502C, strain sam2, active compounds read low",1.01
same,normalized growth,"locus YEL003W, strain gim4, active compounds read low",0.982
same,normalized growth,"locus YEL037C, strain rad23, active compounds read low",0.965
same,normalized growth,"locus YEL061C, strain CIN8 (second series), active compounds read low",0.953
same,normalized growth,"locus YEL061C, strain CIN8, active compounds read low",1.01
same,normalized growth,"locus YER015W, strain faa2, active compounds read low",0.982
same,normalized growth,"locus YER016W, strain bim1, active compounds read low",0.976
same,normalized growth,"locus YER110C, active compounds read low",0.981
same,normalized growth,"locus YER111C, strain swi4, active compounds read low",0.947
same,normalized growth,"locus YER155C, strain BEM2 (second series), active compounds read low",0.843 (active)
same,normalized growth,"locus YER155C, strain BEM2, active compounds read low",0.991
same,normalized growth,"locus YER167W, strain BCK2, active compounds read low",1.01
same,normalized growth,"locus YFR010W, strain ubp6, active compounds read low",0.993
same,normalized growth,"locus YGL078C, strain dbp3, active compounds read low",0.995
same,normalized growth,"locus YGL086W, strain mad1, active compounds read low",0.989
same,normalized growth,"locus YGL167C, strain pmr1, active compounds read low",0.966
same,normalized growth,"locus YGL173C, strain kem1, active compounds read low",0.976
same,normalized growth,"locus YGL227W, strain vid30, active compounds read low",0.955
same,normalized growth,"locus YGL240W, strain doc1, active compounds read low",0.976
same,normalized growth,"locus YGL248W, strain PDE1, active compounds read low",1.01
same,normalized growth,"locus YGL253W, strain hxk2, active compounds read low",0.975
same,normalized growth,"locus YGR135W, strain pre9, active compounds read low",1.03
same,normalized growth,"locus YGR252W, strain gcn5, active compounds read low",1.04
same,normalized growth,"locus YHR013C, strain ard1, active compounds read low",0.956
same,normalized growth,"locus YHR027C, strain rpn1, active compounds read low",0.992
same,normalized growth,"locus YHR030C, strain SLT2, active compounds read low",1
same,normalized growth,"locus YHR079C, strain IRE1 (second series), active compounds read low",0.992
same,normalized growth,"locus YHR079C, strain IRE1, active compounds read low",1.01
same,normalized growth,"locus YHR094C, strain hxt1, active compounds read low",0.992
same,normalized growth,"locus YHR129C, strain ARP1, active compounds read low",0.998
same,normalized growth,"locus YHR142W, strain chs7, active compounds read low",0.974
same,normalized growth,"locus YHR200W, strain rpn10, active compounds read low",1
same,normalized growth,"locus YIL066C, strain RNR3, active compounds read low",1.03
same,normalized growth,"locus YIL073C, strain SPO22, active compounds read low",1.3
same,normalized growth,"locus YIL125W, strain kgd1, active compounds read low",0.994
same,normalized growth,"locus YIR030C, strain dcg1, active compounds read low",0.995
same,normalized growth,"locus YJL092W, strain hpr5, active compounds read low",0.941
same,normalized growth,"locus YJL095W, strain BCK1 (second series), active compounds read low",0.97
same,normalized growth,"locus YJL095W, strain BCK1, active compounds read low",0.991 and 0.952
same,normalized growth,"locus YJL115W, strain asf1, active compounds read low",0.972
same,normalized growth,"locus YJL129C, strain trk1, active compounds read low",0.914
same,normalized growth,"locus YJL134W, strain LCB3, active compounds read low",1
same,normalized growth,"locus YJL154C, strain vps35, active compounds read low",0.971
same,normalized growth,"locus YJL164C, strain tpk1, active compounds read low",0.999
same,normalized growth,"locus YJL166W, strain qcr8, active compounds read low",0.976
same,normalized growth,"locus YJL168C, strain set2, active compounds read low",0.988
same,normalized growth,"locus YJL187C, strain SWE1 (second series), active compounds read low",0.997
same,normalized growth,"locus YJR043C, strain POL32, active compounds read low",1.06
same,normalized growth,"locus YJR066W, strain TOR1, active compounds read low",0.968
same,normalized growth,"locus YKL009W, strain mrt4, active compounds read low",1.02
same,normalized growth,"locus YKL068W, active compounds read low",1.01
same,normalized growth,"locus YKL085W, strain MDH1 (second series), active compounds read low",0.997
same,normalized growth,"locus YKL085W, strain MDH1, active compounds read low",0.997
same,normalized growth,"locus YKL160W, strain elf1, active compounds read low",0.997
same,normalized growth,"locus YKL190W, strain CNB1, active compounds read low",1.06
same,normalized growth,"locus YKR001C, strain vps1, active compounds read low",0.989
same,normalized growth,"locus YKR026C, strain gcn3, active compounds read low",0.961
same,normalized growth,"locus YKR091W, strain srl3, active compounds read low",0.978
same,normalized growth,"locus YLL001W, strain dnm1, active compounds read low",0.988
same,normalized growth,"locus YLL026W, active compounds read low",0.974
same,normalized growth,"locus YLL041C, strain sdh2, active compounds read low",0.989
same,normalized growth,"locus YLR027C, strain aat2, active compounds read low",0.986
same,normalized growth,"locus YLR039C, strain RIC1, active compounds read low",1.01
same,normalized growth,"locus YLR058C, strain SHM2, active compounds read low",1
same,normalized growth,"locus YLR102C, strain apc9, active compounds read low",0.987
same,normalized growth,"locus YLR113W, strain HOG1, active compounds read low",0.946
same,normalized growth,"locus YLR221C, strain rsa3, active compounds read low",0.944
same,normalized growth,"locus YLR258W, strain gsy2, active compounds read low",0.957
same,normalized growth,"locus YLR262C, strain YPT6 (second series), active compounds read low",0.939
same,normalized growth,"locus YLR262C, strain YPT6, active compounds read low",0.977
same,normalized growth,"locus YLR268W, strain sec22, active compounds read low",0.991
same,normalized growth,"locus YLR320W, strain mms22, active compounds read low",0.951
same,normalized growth,"locus YLR330W, strain CHS5, active compounds read low",1.06
same,normalized growth,"locus YLR342W, strain FKS1 (second series), active compounds read low",1.03
same,normalized growth,"locus YLR342W, strain FKS1, active compounds read low",0.964
same,normalized growth,"locus YLR357W, strain rsc2, active compounds read low",0.953
same,normalized growth,"locus YLR370C, strain arc18, active compounds read low",0.969
same,normalized growth,"locus YLR371W, strain rom2, active compounds read low",1
same,normalized growth,"locus YLR384C, strain iki3, active compounds read low",0.97
same,normalized growth,"locus YLR418C, strain cdc73, active compounds read low",0.953
same,normalized growth,"locus YML016C, strain PPZ1, active compounds read low",0.989
same,normalized growth,"locus YML032C, strain rad52, active compounds read low",1.02
same,normalized growth,"locus YML120C, strain ndi1, active compounds read low",0.973
same,normalized growth,"locus YML124C, strain tub3, active compounds read low",0.985
same,normalized growth,"locus YMR058W, strain fet3, active compounds read low",0.734 (active)
same,normalized growth,"locus YMR078C, strain ctf18, active compounds read low",0.999
same,normalized growth,"locus YMR125W, strain sto1, active compounds read low",0.852 (active)
same,normalized growth,"locus YMR129W, active compounds read low",0.963
same,normalized growth,"locus YMR205C, strain PFK2, active compounds read low",1.02
same,normalized growth,"locus YMR223W, strain ubp8, active compounds read low",1.01
same,normalized growth,"locus YMR231W, strain pep5, active compounds read low",0.999
same,normalized growth,"locus YMR263W, strain SAP30, active compounds read low",1.03
same,normalized growth,"locus YMR307W, strain GAS1, active compounds read low",1.01
same,normalized growth,"locus YNL067W, strain RPL9B, active compounds read low",1.03
same,normalized growth,"locus YNL071W, strain lat1, active compounds read low",0.97
same,normalized growth,"locus YNL183C, strain NPR1, active compounds read low",0.923
same,normalized growth,"locus YNL209W, strain ssb2, active compounds read low",0.974
same,normalized growth,"locus YNL233W, strain BNI4, active compounds read low",1.01
same,normalized growth,"locus YNL248C, strain rpa49, active compounds read low",0.983
same,normalized growth,"locus YNL250W, strain rad50, active compounds read low",0.982
same,normalized growth,"locus YNL271C, strain bni1, active compounds read low",0.99
same,normalized growth,"locus YNL298W, strain CLA4, active compounds read low",1.01
same,normalized growth,"locus YNL307C, strain MCK1, active compounds read low",0.995
same,normalized growth,"locus YNL322C, strain KRE1 (second series), active compounds read low",0.949
same,normalized growth,"locus YNL322C, strain KRE1, active compounds read low",1
same,normalized growth,"locus YNR049C, strain mso1, active compounds read low",0.973
same,normalized growth,"locus YNR052C, strain pop2, active compounds read low",1.01
same,normalized growth,"locus YOL012C, strain htz1",0.359
same,normalized growth,"locus YOL147C, strain pex11, active compounds read low",0.99
same,normalized growth,"locus YOR001W, strain rrp6, active compounds read low",0.927
same,normalized growth,"locus YOR061W, strain CKA2, active compounds read low",0.992
same,normalized growth,"locus YOR069W, strain VPS5, active compounds read low",0.995
same,normalized growth,"locus YOR070C, strain gyp1, active compounds read low",0.975
same,normalized growth,"locus YOR080W, strain dia2, active compounds read low",0.988
same,normalized growth,"locus YOR083W, strain WHI5, active compounds read low",1
same,normalized growth,"locus YOR106W, strain vam3, active compounds read low",0.985
same,normalized growth,"locus YOR136W, strain idh2, active compounds read low",0.988
same,normalized growth,"locus YOR144C, strain elg1, active compounds read low",0.994
same,normalized growth,"locus YOR184W, strain ser1, active compounds read low",0.999
same,normalized growth,"locus YOR231W, strain MKK1, active compounds read low",0.997
same,normalized growth,"locus YOR265W, strain rbl2, active compounds read low",0.987
same,normalized growth,"locus YOR270C, strain vph1, active compounds read low",1.01
same,normalized growth,"locus YOR290C, strain snf2, active compounds read low",1
same,normalized growth,"locus YOR316C, strain cot1, active compounds read low",0.986
same,normalized growth,"locus YPL051W, strain arl3, active compounds read low",0.974
same,normalized growth,"locus YPL078C, strain atp4, active compounds read low",0.971
same,normalized growth,"locus YPL106C, strain sse1, active compounds read low",1.01
same,normalized growth,"locus YPL240C, strain hsp82, active compounds read low",0.959
same,normalized growth,"locus YPL241C, strain CIN2, active compounds read low",0.997
same,normalized growth,"locus YPL256C, strain CLN2, active compounds read low",0.981
same,normalized growth,"locus YPR119W, strain clb2, active compounds read low",0.985
same,normalized growth,"locus YPR141C, strain kar3, active compounds read low",0.982
same,normalized growth,"locus YPR163C, strain tif3, active compounds read low",0.99
same,normalized growth,"locus YPR167C, strain met16, active compounds read low",1
same,normalized growth,"strain wtn01, active compounds read low",0.995
